Assay outcomes deposited in PubChem by The Scripps Research Institute Molecular Screening Center.
CHO-K1 Ca antag: nonselective inhibitor or artifact in parental CHO-K1 cells | inhibition, % at 3 µM | AID 602250 | 360,000 compounds, 0.6% hits | ATP-induced calcium, Fluo-8 fluorescence;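 active = inhibition above a per-plate cutoff, the plate's mean sample inhibition plus 3 SD, cut at about 24% in these data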;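 also: 0% = DMSO plus EC80 ATP and 100% = DMSO alone without ATP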
CHRM1 antagonist: human M1 muscarinic receptor antagonists, primary screen, CHO-K1 cells, Fluo-8 calcium fluorescence, 1536-well | CHO-K1 hM1, ACh EC80 antagonist | AID 588852, 2011 | inhibition, % at 3 µM | 360,000 compounds, 1.3% hits | Muscarinic acetylcholine receptor M1 (Homo sapiens), P11229;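 active = percent inhibition above its own plate's cutoff, namely the mean of that plate's compound wells plus 3 SD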;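 also: peak over basal fluorescence ratio during 140 s after agonist addition; 0% = ACh EC80 plus DMSO and 100% = DMSO alone without agonist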
Target sequence (P11229 whole entry, looked up): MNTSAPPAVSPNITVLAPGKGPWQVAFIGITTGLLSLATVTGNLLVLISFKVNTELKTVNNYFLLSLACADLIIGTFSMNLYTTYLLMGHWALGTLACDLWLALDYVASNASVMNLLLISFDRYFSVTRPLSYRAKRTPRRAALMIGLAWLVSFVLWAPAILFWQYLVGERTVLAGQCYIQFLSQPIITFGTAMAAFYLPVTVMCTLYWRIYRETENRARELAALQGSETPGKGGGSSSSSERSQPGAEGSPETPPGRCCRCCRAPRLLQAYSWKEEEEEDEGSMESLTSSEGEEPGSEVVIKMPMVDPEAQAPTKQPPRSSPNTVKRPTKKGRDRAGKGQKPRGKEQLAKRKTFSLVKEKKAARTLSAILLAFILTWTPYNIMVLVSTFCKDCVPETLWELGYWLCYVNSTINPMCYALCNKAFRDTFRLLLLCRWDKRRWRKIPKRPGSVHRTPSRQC
M1 ag parental: counter-screen for M1 agonists: effect in parental CHO-K1 cells | AID 602248, 2012 | 360,000 compounds, 0.48% hits | Fluo-8 calcium fluorescence; scaled to maximal ATP response, vehicle zero | activation, % at 3 µM; in the data active = activation above about 15%;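 also: untransfected CHO-K1 host cells lacking M1 receptor as counterscreen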
M1 PAM: human M1 muscarinic receptor positive allosteric modulators, primary screen, CHO-K1 cells, Fluo-8 calcium fluorescence, 1536-well; CHO-K1 hM1, ACh EC20; 0% = ACh EC20, 100% = maximal ACh; activation, % at 3 µM; 360,000 compounds, 0.088% hits; Muscarinic acetylcholine receptor M1 (Homo sapiens), P11229; in the data active = activation above about 19%, passing the limit was not always enough
M1 PAM parental: nonselective calcium activators in parental CHO-K1 cells, primary screen, counter-screen for M1 PAM project, cell-based, Fluo-8 calcium fluorescence, full deck, 1536-well; AID 602247, 2012; activation, % at 3 µM; ATP EC20; 0% at ATP EC20, 100% at ATP max; 360,000 compounds, 0.02% hits;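 active = activation above the run cutoff, the mean activation of all test compounds plus 3 SD, cut at about 40% in these data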;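 also: peak over basal fluorescence ratio in a 140 s read after ATP addition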
M1 ag: human M1 muscarinic receptor agonists, primary screen, Fluo-8 calcium fluorescence, CHO-K1 cells, HTS | Muscarinic acetylcholine receptor M1 (Homo sapiens), P11229 | CHO-K1 hM1, agonist mode; 0% DMSO, 100% acetylcholine EC100 | activation, % at 3 µM | 360,000 compounds, 0.33% hits | AID 588814, 2011;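 active = activation above the run's mean compound activation plus 3 SD, cut at about 16% in these data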;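 also: peak over basal fluorescence ratio within a 140 s kinetic read after compound addition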
Numbers without * were called inactive; . = no result shown. In the library only some 2.4% were active in any assay of this set; here they are far more common.

SMILES | CHO-K1 Ca antag | CHRM1 antagonist | M1 ag parental | M1 PAM | M1 PAM parental | M1 ag
CC(=O)Nc1cc(C(=O)N2CCCC2)ccc1Sc1ccc(Cl)cc1 | -8 | 1 | 0 | 2 | 8 | -4
O=C(Nc1c(F)cc(F)cc1Br)c1cc(-c2ccccc2)on1 | 0 | 4 | 0 | -2 | 3 | -4
CC1(C2CC2)NC(=O)N(CC(=O)Nc2ccccc2C#N)C1=O (stereo unspecified) | -1 | -8 | 10 | 8 | 7 | -1
CCc1n[nH]c(=S)n1/N=C/c1cccc2ccccc12 | -4 | -7 | 18* | 4 | 5 | -6
CC1CCN(S(=O)(=O)c2ccc(NC(=O)[C@@H]3CCCC[C@@H]3C(=O)O)cc2)CC1 | -18 | -12 | 2 | 12 | 8 | -8
O=C1[C@@H]2[C@@H](CN3CN(c4ccccc4)N=C(c4ccccc4)[C@@]23c2ccccc2)C(=O)N1c1ccccc1 | -30 | -12 | 1 | 3 | 42* | -1
COCc1ccc(C(=O)NCC2(N3CCCCC3)CCCCC2)cc1 | -2 | 2 | 16* | 1 | -18 | -9
CCOC(=O)c1cccc(N/C=C/C(=O)c2ccc(OC)c(OC)c2)c1 | 18 | 29* | 3 | -11 | -5 | 0
Cc1ccc(S(=O)(=O)CC(c2ccccc2)N2CCOCC2)cc1 (stereo unspecified) | 4 | -10 | 0 | 4 | -1 | -2
CCOc1ccc(-c2cc(C(=O)N3CCN(c4ccccn4)CC3)c3ccccc3n2)cc1 | -6 | 10 | 1 | -9 | -5 | -4
COc1cc(/C=N/NC(=O)c2ccc(CN3C(=O)c4cccc5cccc3c45)cc2)cc(OC)c1O | 6 | -1 | 15* | 6 | 3 | 13
COc1ccc(NS(=O)(=O)c2cc(NC(=O)C3CC3)ccc2N2CCCCC2)cc1 | -15 | -5 | 0 | 6 | 18 | -2
CCOC(=O)C1(CCOc2ccccc2)CCN(Cc2nccn2CC)CC1 | -3 | 27* | 2 | -27 | 21 | -10
CCN(CC)CCCn1c(C)cc2c(c1=O)C(c1cccc(Cl)c1)C(C#N)=C(N)O2 (stereo unspecified) | 3 | 60* | 0 | -19 | 1 | -6
O=C(c1ccc(NS(=O)(=O)c2ccc3[nH]c(=O)[nH]c3c2)cc1)N1CCN(c2ccccc2)CC1 | -5 | -6 | 3 | 3 | 1 | -3
COc1ccccc1C(=O)N1CCN(c2nc3cc(C)c(C)cc3cc2C#N)CC1 | -2 | -12 | 1 | 0 | 8 | -4
O=C(NCC(c1ccco1)N1CCCCC1)c1ccc(NS(=O)(=O)c2ccc(F)cc2)cc1 (stereo unspecified) | 1 | 14 | 0 | -15 | -7 | -6
COc1ccc([C@@H]2C[C@H]3[C@@H](CN2S(=O)(=O)c2ccccc2)C(=O)C[C@@H](c2ccc(OC)cc2)N3S(=O)(=O)c2ccccc2)cc1 | 28* | 1 | 0 | 0 | -7 | -5
O=C(/C=C1\SC(=O)N(CC(=O)Nc2ccc(Cl)cc2)C1=O)Nc1ccc(F)cc1 | 1 | -4 | 11 | 12 | 25 | -6
O=C(Cn1cnc2ccccc21)N/N=C/c1ccccc1 | 4 | -8 | 17* | 12 | 2 | -3
Cn1c(SCC(=O)Nc2ccccc2)nc2c([nH]c3ccccc32)c1=O | 10 | 35* | 1 | -26 | 2 | -13
CN(Cc1ccc(OC(F)F)cc1)C(=O)c1cccc(S(=O)(=O)N2CCN(c3ccccc3)CC2)c1 | 20 | 46* | 14 | -20 | -22 | 0
COc1ccc(C(C(=O)OC(C)CN(C)C)c2ccccc2)cc1 (stereo unspecified) | -16 | 32* | 0 | -19 | 9 | -6
O=C(NCCc1cccc(Cl)c1)c1ccc(Cl)c([N+](=O)[O-])c1 | 2 | -2 | 5 | -12 | 5 | -7
CN(CC(=O)Nc1ccccc1Cl)C(=O)c1cccc(S(=O)(=O)N2CCN(c3ccc(F)cc3)CC2)c1 | 22 | 19 | 5 | -4 | -15 | 7
SMILES | CHO-K1 Ca antag | CHRM1 antagonist | M1 ag parental | M1 PAM | M1 PAM parental | M1 ag
O=C(c1ccc(OC2CCN(CCCc3ccccc3)CC2)cc1)N1CCCC1 | 3 | 42* | 1 | -19 | -15 | -7
CCN=C(NCC)SC1CC(=O)N(c2ccc(OCC)cc2)C1=O (stereo unspecified) | 11 | 30* | 6 | -20 | -1 | 0
COc1ccc(OC)c(S(=O)(=O)N(C)CC(=O)Nc2cc(Cl)ccc2OC)c1 | 4 | -23 | 1 | -12 | 1 | -1
Cc1ccc(NC(=O)CN2CCc3cc4c(cc3C2C)OCCCO4)cc1C (stereo unspecified) | -5 | 0 | 2 | 0 | 24 | -3
Cc1ccc(NC(=O)C2C3/C=C\CCCCC32)cc1 (stereo unspecified) | -4 | -10 | 0 | 8 | 19 | -8
O=C(COC(=O)CCC1CCCC1)Nc1nc2c(F)c(F)c(F)cc2s1 | 3 | 3 | 0 | -2 | 3 | -6
O=C(CCCSc1nc2ccccc2[nH]1)NCc1ccc(Cl)cc1 | 2 | -4 | 3 | 5 | 7 | -11
c1ccc(CC2CCCNC2)cc1 (stereo unspecified) | -20 | 23 | 0 | -11 | 22 | 22*
CCOC(=O)c1c(-c2ccccc2)csc1NC(=O)c1ccc(S(=O)(=O)N2CC(C)OC(C)C2)cc1 (stereo unspecified) | -4 | -4 | 0 | -1 | 12 | -3
CC(C)C[C@H]1CNC(=S)N1CC1CCN(CCC23CC4CC(CC(C4)C2)C3)CC1 | -18 | 88* | 1 | -31 | 24 | -10
CCOC(=O)N1CCC(N2Cc3cccc(C(=O)NCc4ccccn4)c3C2=O)CC1 | -8 | 28* | 1 | -22 | 16 | -10
Cc1cc(=O)oc2ccc(OCC(=O)N(Cc3ccc(F)cc3)Cc3ccco3)cc12 | 37* | 34* | 6 | -15 | -6 | 3
CC(C)CN1C(=O)c2ccc(C(=O)Nc3ccncc3)cc2C1=O | -16 | 9 | 18* | -7 | 0 | 1
COc1ccc(C(=O)NC(=S)NC(C)c2ccccc2)cc1 (stereo unspecified) | 6 | -2 | 0 | 6 | -13 | -4
NC(=O)c1ccc(NC(=O)CNC(=O)c2sc3ccccc3c2Cl)cc1 | 8 | 4 | 0 | 6 | -11 | 1
Cc1cc(Nc2ccc(N(C)C)cc2)n2ncnc2n1 | 3 | -22 | 0 | 15 | -3 | -1
CCOc1cccc2c1OC(c1cc(OC)c(OC)c(OC)c1)N1N=C(c3ccc(C)o3)CC21 (stereo unspecified) | 8 | 11 | 1 | -6 | 20 | -6
COc1ccc(C(=O)N(C)CCCC2CCCC2)cc1OC1CCN(C(C)C)CC1 | -9 | 30* | 3 | -18 | 4 | -6
COc1ccc(-c2cc(C(=O)N(C)Cc3cccc(OC)c3OC)c3ccccc3n2)cc1OC | 3 | 13 | 6 | -8 | -17 | -3
